The record followed here is PubChem BioAssay AID602340 (Broad Institute, 2012).

About 2,600 (0.79%) of roughly 330,000 compounds were called active.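 The calls were made as follows: active = mean ATP rescue above about 67%, or every replicate alone reaching that limit (limit read from the data, passing the limit was not always enough); inconclusive = no clear call, values can overlap the other calls; inactive = mean under the limit and some replicate under it.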 This excerpt belongs to a sample that is enriched for actives.

This assay can be described thus: protection of differentiated C2C12 cells from simvastatin – single point, plate reader, primary screen (AID 602340).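 Also: myotubes were challenged with 10 µM simvastatin during compound exposure.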 The settings on record: C2C12 myotubes + simvastatin, ATP luminescence, 48 h; at 7.49 µM; stronger effect = higher value; scaled: DMSO 0, geranylgeraniol control 100.
Take `O=C(c1ccc2c(c1)C(=O)N(c1ccc(Cl)cc1)C2=O)N1CCN(c2ccccn2)CC1`: the rescue of ATP level is 135% (active).

In the case of `O=C(O)c1ccccc1NC(=S)NC(NC(=O)c1ccccc1[N+](=O)[O-])C(Cl)(Cl)Cl` (stereo not drawn), the rescue of ATP level is 108% (active).

On to `Cc1ccc(S(=O)(=O)N2[C@@H](c3ccccc3F)C(C(=O)O)=CC[C@H]2c2ccc(Cl)cc2)cc1`, for which the rescue of ATP level is 21.4% (inactive).

As for `O=C(N[C@@H]1CC[C@@H](CCNS(=O)(=O)Cc2ccccc2)O[C@@H]1CO)c1ccccc1F`, the rescue of ATP level was -15% (inactive).

As for `Cc1ccc(-c2csc(NC3OC(=O)c4ccccc43)n2)cc1` (stereo not drawn), the rescue of ATP level is -7.28% (inactive).

For `CC1CCN(c2nc3c(c(=O)[nH]c(=O)n3C)n2CCCc2ccccc2)CC1`, the rescue of ATP level is 144% (active).

Consider `O=C(Nc1ccccc1)N1C[C@@H]2[C@H](c3ccccc31)[C@H](CO)N2C(=O)c1ccccn1`, for which the rescue of ATP level was -4.63% (inactive).

As for `COc1ccc2ccccc2c1CNCc1ccccn1`, the rescue of ATP level is 88.1% (active).

As to `Cc1ccc(-c2csc(-c3c[nH]c4ccccc34)n2)cc1`, the rescue of ATP level is 102% (active).

In the case of `CCCN1C2CCCC1CC(NC(=O)c1cccc(OC)c1)C2` (stereo not drawn), the rescue of ATP level was -3.95% (inactive).

In the case of `O=C(c1cc(-c2cccs2)on1)N1CCCCC1`, the rescue of ATP level is 36% (inactive).

As to `CN1c2ccc(-c3ccccc3)cc2[C@@H]2[C@@H](CCN2C(=O)NC2CCCC2)[C@H]1CO`, the rescue of ATP level is -5.4% (inactive).

As for `Cc1[nH]c2ccc(S(N)(=O)=O)cc2c1C`, the rescue of ATP level is 6.68% (inactive).

On to `Cn1c(=O)[nH]c(=O)c2c1nc(N1CCN(C(c3ccccc3)c3ccccc3)CC1)n2CCO`, for which the rescue of ATP level was 41.4% (inactive).

For `C[C@@H](NC(=O)C[C@@H]1CC[C@H](NC(=O)Cc2ccccn2)[C@H](CO)O1)c1ccccc1`, the rescue of ATP level is 4.66% (inactive).

In the case of `COc1ccc(C2=NN(C(=O)CSc3nc(=O)n4ccc(C)cc4n3)C(c3ccc(C)cc3)C2)cc1` (stereo not drawn), the rescue of ATP level is 34.4% (inactive).

`Fc1ccccc1COc1cccc2cccnc12`: the rescue of ATP level was 8.73% (inactive).

Take `O=S(=O)(c1ccccc1)N(CC(O)CN1CCCCC1)c1ccccc1` (stereo not drawn): the rescue of ATP level was 152% (active).

As for `CS(=O)(=O)N1CCN(c2cccc(Cl)n2)CC1`, the rescue of ATP level was 109% (active).

In the case of `CNC[C@H]1Oc2ncc(C#Cc3ccccc3F)cc2C(=O)N([C@H](C)CO)C[C@H]1C`, the rescue of ATP level was -12.3% (inactive).

For `CCc1noc(C)c1C(=O)Nc1nc(-c2ccccc2)cs1`, the rescue of ATP level was -35.8% (inactive).

With `C[C@H]1CCCCO[C@H](CN(C)Cc2ccccc2)[C@@H](C)CN([C@@H](C)CO)C(=O)c2cc(NS(C)(=O)=O)ccc2O1`, the rescue of ATP level is 0.662% (inactive).

As for `O=C(CCl)NNc1nc(-c2ccccc2)c2cc(Cl)ccc2n1`, the rescue of ATP level was 16.4% (inactive).

Regarding `O=C(N/N=C/c1cccc(Br)c1)c1ccc(N2CCCC2=O)cc1`, the rescue of ATP level was -20% (inactive).

For the molecule `Cc1ccc(S(=O)(=O)Nc2ccc3c(c2)C(=O)N([C@@H](C)CO)C[C@@H](C)[C@H](CN(C)Cc2ccc(C(F)(F)F)cc2)O3)cc1`, the rescue of ATP level is 9.63% (inactive).

Turning to `CNC(=O)C[C@H]1CC[C@H]2[C@H](COc3ccc(NC(=O)c4cc(C)on4)cc3C(=O)N2C)O1`, the rescue of ATP level was 7.63% (inactive).

Turning to `C[C@@H]1CCCCO[C@H](CN(C)C(=O)Nc2cccc3ccccc23)[C@@H](C)CN([C@H](C)CO)C(=O)c2cc(NC(=O)Nc3ccc4c(c3)OCO4)ccc2O1`, the rescue of ATP level is -47.9% (inactive).

On to `O=C(/C=C/Sc1ncn[nH]1)c1ccc(Cl)cc1`, for which the rescue of ATP level was 122% (active).

Consider `CCCC(O)C#Cc1cnc2c(c1)C(=O)N([C@H](C)CO)C[C@H](C)[C@H](CN(C)Cc1ccc(F)cc1)O2` (stereo partly drawn), for which the rescue of ATP level is -2.92% (inactive).

Take `COc1ccc(S(=O)(=O)N/N=C\c2ccc(OC)c(COc3ccc(C)cc3[N+](=O)[O-])c2)cc1`: the rescue of ATP level is 99.4% (active).

As for `CCCS(=O)(=O)N1CCCC(C(=O)N2CCN(c3ccccc3)CC2)C1` (stereo not drawn), the rescue of ATP level is 103% (active).

Turning to `CN(C)CCCNC(=O)C[C@H]1C=C[C@@H](NC(=O)Cc2cccnc2)[C@H](CO)O1`, the rescue of ATP level is -16.4% (inactive).

In the case of `O=C(NN=Cc1ccccc1O)C(=O)NN=Cc1ccccc1O`, the rescue of ATP level was 1.41% (inactive).

Consider `C[C@@H]1CN([C@H](C)CO)C(=O)c2ccccc2-c2ccccc2CO[C@@H]1CN(C)S(=O)(=O)CC(F)(F)F`, for which the rescue of ATP level is -2.03% (inactive).

In the case of `O=C(N[C@@H]1CC[C@H](CCn2cc(-c3ccccn3)nn2)O[C@@H]1CO)c1ccccc1`, the rescue of ATP level is 0.826% (inactive).

On to `CCOc1ccc(NC(=O)CN(C)C(=O)Cc2sc(C)nc2-c2ccc(F)cc2)cc1OCC`, for which the rescue of ATP level was 8.47% (inactive).

On to `O=C(CSc1ncn[nH]1)N/N=C/c1ccc(F)cc1`, for which the rescue of ATP level is 2.49% (inactive).

For the molecule `C[C@@H]1CN([C@H](C)CO)C(=O)c2cccc(NS(=O)(=O)c3ccc(F)cc3)c2O[C@@H]1CN(C)C(=O)Nc1ccc(F)cc1`, the rescue of ATP level was 3.07% (inactive).

Consider `CN(C)Cc1cn(CC[C@H]2CC[C@H](NS(=O)(=O)c3ccccc3)[C@@H](CO)O2)nn1`, for which the rescue of ATP level was -2.83% (inactive).

For `CCS(=O)(=O)Nc1ccc2c(c1)C(=O)N(C)[C@@H]1CC[C@@H](CC(=O)N3CCCCC3)O[C@H]1CO2`, the rescue of ATP level was -21.4% (inactive).

Take `O=C(C[C@@H]1C[C@H]2c3cc(NC(=O)Nc4ccccc4F)ccc3O[C@H]2[C@@H](CO)O1)NCc1ccncc1`: the rescue of ATP level was 2.48% (inactive).

Regarding `CS(=O)(=O)Nc1ccc2c(c1)[C@H]1C[C@H](CC(=O)NCc3ccc(Cl)cc3)O[C@@H](CO)[C@H]1O2`, the rescue of ATP level was -4.85% (inactive).

As to `Cc1ccc(SCC(=O)NNC(=O)c2ccc(S(C)(=O)=O)cc2)cc1`, the rescue of ATP level was 90% (active).

For the molecule `CCOC(=O)CN1CC23C=CC(O2)C(C(=O)Nc2ccc(F)cc2)C3C1=O` (stereo not drawn), the rescue of ATP level was 97% (active).

Consider `Cc1nn(C)c(Oc2ccccc2)c1CCNS(=O)(=O)c1ccc(F)cc1`, for which the rescue of ATP level was 8.55% (inactive).

`O=S1(=O)CCN2C(=N1)SC1=C2CCN(Cc2ccccc2)C1`: the rescue of ATP level is 121% (active).

For `O=C(OCCOc1ccccc1F)c1cc(S(=O)(=O)N2CCOCC2)ccc1F`, the rescue of ATP level was 12.7% (inactive).

`O=c1c2ccccc2ncn1CCCCOc1ccccc1F`: the rescue of ATP level was -4.17% (inactive).

For the molecule `CC(=O)N1CCN(c2ccccc2NC(=S)NC(=O)c2cc3ccccc3o2)CC1`, the rescue of ATP level was 12.9% (inactive).

For `Cc1ccc(S(=O)(=O)NCC(=O)N(CC(=O)NC2CCCCC2)Cc2ccco2)cc1`, the rescue of ATP level was 13.6% (inactive).

Take `COc1ccc(-c2cc(C(=O)Nc3ccccc3O)c3ccccc3n2)cc1`: the rescue of ATP level is 14.3% (inactive).

In the case of `CCOc1ccc(CCNC(=O)Nc2ccccc2)cc1OCC`, the rescue of ATP level was 1.69% (inactive).

As for `CCCNC(=O)N(C)C[C@@H]1Oc2ncc(-c3ccccc3F)cc2C(=O)N([C@@H](C)CO)C[C@H]1C`, the rescue of ATP level is 15.3% (inactive).

As to `Cc1cccc(N(CC(O)CN(C)C)S(=O)(=O)c2ccccc2)c1` (stereo not drawn), the rescue of ATP level was -10.1% (inactive).

`CCOC(=O)c1c(-c2ccc(C)cc2C)csc1NC(=O)CSc1nnnn1C`: the rescue of ATP level was 8.4% (inactive).

For `CCC(=O)Nc1ccc2c(c1)C(=O)N(C)C[C@@H](OC)[C@@H](C)CN(Cc1ccccc1F)[C@H](C)CO2`, the rescue of ATP level was 10.8% (inactive).

As for `N#Cc1ccc(Oc2ccc(C(F)(F)F)cc2NC(=O)c2ccc(F)cc2)cc1`, the rescue of ATP level was -5.87% (inactive).

For the molecule `C[C@H](NC(=O)C[C@@H]1CC[C@@H]2[C@H](COC[C@@H](O)CN2Cc2cc(F)ccc2F)O1)c1ccccc1`, the rescue of ATP level was 6.87% (inactive).

On to `C/C(=N\NC(=O)c1nc(C)cc(C)n1)c1ccccc1`, for which the rescue of ATP level is 121% (active).

Regarding `COc1ccc(-c2ccc3n(c2=O)C[C@@H]2[C@@H](CO)[C@H](C(=O)Nc4ccccc4)[C@H]3N2C)cc1`, the rescue of ATP level was -0.124% (inactive).

Consider `O=C(O)C1CC=CCC1C(=O)NCCc1ccccc1` (stereo not drawn), for which the rescue of ATP level is 104% (active).

Regarding `Cc1noc(C)c1S(=O)(=O)N(C)C[C@@H]1Oc2c(NS(=O)(=O)c3cn(C)cn3)cccc2C(=O)N([C@@H](C)CO)C[C@H]1C`, the rescue of ATP level is 5.29% (inactive).

Regarding `CCOCCn1c(C(C)C)nc2ccccc21`, the rescue of ATP level was -2.16% (inactive).

Take `CNC(=O)C[C@H]1CC[C@@H]2[C@H](COc3ccc(NC(=O)Nc4cccc(F)c4)cc3C(=O)N2C)O1`: the rescue of ATP level is -6.73% (inactive).

Turning to `CCc1ccc(N2CC(C(=O)Nc3ccc(S(=O)(=O)Nc4nccs4)cc3)CC2=O)cc1` (stereo not drawn), the rescue of ATP level was 2.04% (inactive).

Regarding `CCOC(=O)c1c(NC(=O)CSc2nnc(C)c(=O)[nH]2)sc2c1CCC2`, the rescue of ATP level was 131% (active).

As to `COc1cccc(S(=O)(=O)Nc2ccc3c(c2)C(=O)N(C)C[C@@H](OC)[C@H](C)CN(C(=O)Cc2cccnc2)[C@H](C)CO3)c1`, the rescue of ATP level is 7.32% (inactive).

On to `CO[C@H]1CN(C)C(=O)c2cc(NC(=O)C3CCOCC3)ccc2OC[C@@H](C)N(Cc2cccnc2)C[C@@H]1C`, for which the rescue of ATP level was 11.4% (inactive).
